Results on 9 compounds are retold here after PubChem BioAssay (Tox21).

The nature of test [1]: qHTS assay to identify small molecule antagonists of the glucocorticoid receptor (GR) signaling pathway - cell viability counter screen (AID 720693). Note: nearly all actives have a fitted effect of over 55% in size.
Test [2] is described as follows: qHTS assay for identifying genotoxic compounds that show differential cytotoxicity against isogenic chicken DT40 cell lines with known DNA damage response pathways - wild type cell line (AID 743012). Note: nearly all actives have a fitted effect of over 60% in size. Note: potency is the fitted concentration of half-maximal effect. The method in brief: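 Viability of DNA repair-proficient chicken DT40 cells was assessed by CellTiter-Glo luminescence following 40 h compound exposure at 37 C/5% CO2.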
In general terms: Quantitative high-throughput screening tests each substance at several concentrations.

Test [3] can be described thus: qHTS assay for identifying genotoxic compounds that show differential cytotoxicity against isogenic chicken DT40 cell lines with known DNA damage response pathways - Rev3 mutant cell line (AID 743014). Note: nearly all actives have a fitted effect of over 55% in size. Note: potency is the fitted concentration of half-maximal effect.
Test [4] is described as follows: qHTS assay to identify small molecule antagonists of the androgen receptor (AR) signaling pathway - cell viability counter screen (AID 743033; note: nearly all actives have a fitted effect of over 45% in size).
Test [5] in a line: qHTS assay to identify small molecule antagonists of the androgen receptor (AR) signaling pathway using the MDA cell line - cell viability counter screen (AID 743041; note: nearly all actives have a fitted effect of over 45% in size). The method in brief:
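In this qHTS counter assay, fluorescence intensity after CellTiter-Fluor addition indicated viability of MDA-kb2 AR-luc cells given compounds and R1881 for 16 h at 37C.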

A short description of test [6]: qHTS assay to identify small molecule antagonists of the thyroid receptor (TR) signaling pathway - cell viability counter screen (AID 743064). Note: nearly all actives have a fitted effect of over 50% in size. Note: potency is the fitted concentration of half-maximal effect. The method in brief: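 Viability of T3-stimulated (1 nM final) GH3.TRE-Luc cells is measured by CellTiter-Fluor fluorescence after 23.5 h compound exposure at 37 °C plus 30 min reagent incubation.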
Test [7] can be described thus: qHTS assay to identify small molecule antagonists of the thyroid receptor (TR) signaling pathway (AID 743065). Note: series mostly up to about 70 µM; nearly all actives have a fitted effect of over 55% in size. The method in brief:
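GH3.TRE-Luc rat pituitary cells carrying two TR response elements driving luciferase were plated for 4 h, given compound plus 1 nM T3 (final), and incubated 23.5 h at 37 C. ONE-Glo luminescence measured reporter inhibition; CellTiter-Fluor fluorescence tracked cytotoxicity.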

For test [8], the system named is thyroid hormone receptor (rat, GH3 cells). The test is described as follows: qHTS assay to identify small molecule agonists of the thyroid receptor (TR) signaling pathway (AID 743066; calls by dose curve).
Test [9] deals with Estrogen receptor (Homo sapiens) (UniProt P03372). The experiment in a line: qHTS assay to identify small molecule antagonists of the estrogen receptor alpha (ER-alpha) signaling pathway (AID 743069; active = well fitted curve in the direction sought with a large enough effect in the signal ratio in the repeat runs, not every such curve was filed as active; the % refers to the signal ratio). The method in brief: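 A 17beta-estradiol challenge was applied right after compound transfer to ER-alpha-UAS-bla HEK293 cells previously kept in charcoal-stripped serum. Plates stood 18 hr at 37C and 5% CO2; fluorescence was read following 2 hr FRET substrate loading at room temperature.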
Sequence of Estrogen receptor (Homo sapiens) (P03372 whole entry, looked up): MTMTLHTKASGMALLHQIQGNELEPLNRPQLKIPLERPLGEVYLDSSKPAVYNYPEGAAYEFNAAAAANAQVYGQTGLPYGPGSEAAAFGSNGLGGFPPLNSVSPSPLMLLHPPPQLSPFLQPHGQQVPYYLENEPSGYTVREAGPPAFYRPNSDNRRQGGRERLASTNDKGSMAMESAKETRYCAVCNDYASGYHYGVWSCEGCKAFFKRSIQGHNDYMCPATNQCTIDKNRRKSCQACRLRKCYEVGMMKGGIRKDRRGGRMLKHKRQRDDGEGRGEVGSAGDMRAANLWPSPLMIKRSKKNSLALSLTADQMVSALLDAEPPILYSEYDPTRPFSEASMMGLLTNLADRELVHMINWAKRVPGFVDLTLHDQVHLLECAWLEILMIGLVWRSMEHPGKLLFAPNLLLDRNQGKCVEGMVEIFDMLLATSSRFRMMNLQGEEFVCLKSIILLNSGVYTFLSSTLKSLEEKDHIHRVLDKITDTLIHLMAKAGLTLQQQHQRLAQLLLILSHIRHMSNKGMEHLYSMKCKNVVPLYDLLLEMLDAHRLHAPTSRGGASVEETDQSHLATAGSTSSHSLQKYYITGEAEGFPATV

The nature of test [10]: qHTS assay to identify small molecule antagonists of the estrogen receptor alpha (ER-alpha) signaling pathway - cell viability counter screen (AID 743074; calls by dose curve;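 note: HEK293 cells carrying ER-alpha-UAS-bla reporter stimulated with 17beta-estradiol; nearly all actives have a fitted effect of over 45% in size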).
Test [11] addresses Estrogen receptor (Homo sapiens) (UniProt P03372). The experiment in a line: qHTS assay to identify small molecule agonists of the estrogen receptor alpha (ER-alpha) signaling pathway (AID 743075; calls by dose curve;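 note: HEK293 GripTite cells with ER-alpha and UAS-driven beta-lactamase reporter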).
Test [12] shares this target. The test is described as follows: qHTS assay to identify small molecule agonists of the estrogen receptor alpha (ER-alpha) signaling pathway using the BG1 cell line (AID 743079). Note: nearly all actives have a fitted effect of over 20% in size.
A short description of test [13]: qHTS assay to identify small molecule antagonists of the estrogen receptor alpha (ER-alpha) signaling pathway using the BG1 cell line (AID 743080; calls by dose curve;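 note: BG1 cells stimulated with 17beta-estradiol alongside compound; nearly all actives have a fitted effect of over 25% in size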; note: potency is the fitted concentration of half-maximal effect). The method in brief: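 Luminescence from a 4×ERE-luciferase reporter in BG1-Luc-4E2 cells served as read-out. Cells, pre-cultured 5 days in stripped-serum phenol-red-free medium, were exposed to compound with 17beta-estradiol co-stimulation for 21.5 h at 37 C.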

Test [14] can be described thus: qHTS assay to identify small molecule antagonists of the estrogen receptor alpha (ER-alpha) signaling pathway using the BG1 cell line - cell viability counter screen (AID 743081).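 Note: compound given together with 17beta-estradiol as the ER stimulus; series mostly up to about 70 µM; nearly all actives have a fitted effect of over 45% in size.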
Test [15] deals with Aromatase (Homo sapiens) (UniProt P11511). The experiment in a line: qHTS assay to identify aromatase inhibitors (AID 743083). Note: series mostly up to about 70 µM; nearly all actives have a fitted effect of over 55% in size.
Sequence of Aromatase (Homo sapiens) (P11511 whole entry, looked up): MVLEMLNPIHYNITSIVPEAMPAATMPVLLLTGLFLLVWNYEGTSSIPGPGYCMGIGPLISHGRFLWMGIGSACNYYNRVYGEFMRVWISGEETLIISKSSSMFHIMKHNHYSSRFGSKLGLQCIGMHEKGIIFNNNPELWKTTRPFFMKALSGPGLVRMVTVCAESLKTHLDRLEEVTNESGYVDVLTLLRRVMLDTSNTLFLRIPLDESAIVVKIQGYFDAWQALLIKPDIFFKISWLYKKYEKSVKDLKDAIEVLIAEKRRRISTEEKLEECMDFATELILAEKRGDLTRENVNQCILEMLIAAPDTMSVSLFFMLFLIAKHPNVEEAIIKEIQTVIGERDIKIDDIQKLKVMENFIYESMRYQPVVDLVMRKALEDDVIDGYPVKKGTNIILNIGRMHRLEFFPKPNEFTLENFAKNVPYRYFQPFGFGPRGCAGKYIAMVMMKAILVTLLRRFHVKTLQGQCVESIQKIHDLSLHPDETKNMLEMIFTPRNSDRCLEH
Test [16] is described as follows: qHTS assay for identifying genotoxic compounds that show differential cytotoxicity against isogenic chicken DT40 cell lines with known DNA damage response pathways - Rad54/Ku70 mutant cell line (AID 743015). Note: nearly all actives have a fitted effect of over 60% in size. Note: potency is the fitted concentration of half-maximal effect.
In test [17] the target is Androgen receptor (Homo sapiens) (UniProt P10275). The test is described as follows: qHTS assay to identify small molecule agonists of the androgen receptor (AR) signaling pathway (AID 743036; active = well fitted activation curve with a large enough effect in the signal ratio in the repeat runs, with a control signal flat, not every such curve was filed as active; the % refers to the signal ratio). The method in brief: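 Screening used 2,000 AR-bla HEK293 cells per well, treated 16 h at 37C with test compounds in DMSO alongside positive and DMSO-only controls; beta-lactamase activity was then read by LiveBLAzer B/G FRET fluorescence after 2 h at room temperature.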
Sequence of Androgen receptor (Homo sapiens) (P10275 whole entry, looked up): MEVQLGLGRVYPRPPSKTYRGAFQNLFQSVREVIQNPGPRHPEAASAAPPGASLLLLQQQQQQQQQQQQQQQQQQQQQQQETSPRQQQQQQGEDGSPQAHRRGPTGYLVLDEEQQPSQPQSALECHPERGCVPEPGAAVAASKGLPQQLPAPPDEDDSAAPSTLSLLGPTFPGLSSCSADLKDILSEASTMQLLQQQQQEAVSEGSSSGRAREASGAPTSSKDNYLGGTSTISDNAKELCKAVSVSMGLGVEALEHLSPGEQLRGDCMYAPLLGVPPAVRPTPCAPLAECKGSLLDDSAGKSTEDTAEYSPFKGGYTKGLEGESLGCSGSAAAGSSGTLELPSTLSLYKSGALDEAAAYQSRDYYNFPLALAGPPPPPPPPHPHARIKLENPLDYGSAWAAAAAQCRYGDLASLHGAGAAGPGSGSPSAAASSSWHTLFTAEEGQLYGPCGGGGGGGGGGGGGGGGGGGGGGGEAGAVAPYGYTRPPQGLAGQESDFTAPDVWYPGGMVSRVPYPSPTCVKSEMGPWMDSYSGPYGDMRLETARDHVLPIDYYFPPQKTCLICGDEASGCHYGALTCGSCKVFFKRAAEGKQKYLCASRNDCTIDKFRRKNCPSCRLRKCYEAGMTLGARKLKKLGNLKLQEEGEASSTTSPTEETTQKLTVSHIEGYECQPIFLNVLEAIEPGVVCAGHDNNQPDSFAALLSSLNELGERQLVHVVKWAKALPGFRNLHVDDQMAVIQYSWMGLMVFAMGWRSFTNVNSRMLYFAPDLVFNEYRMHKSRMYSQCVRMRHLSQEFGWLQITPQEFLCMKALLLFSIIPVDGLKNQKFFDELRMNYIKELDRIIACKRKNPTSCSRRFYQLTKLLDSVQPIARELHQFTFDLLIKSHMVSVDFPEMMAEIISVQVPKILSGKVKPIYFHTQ

The target is the same in test [18]. The experiment in a line: qHTS assay to identify small molecule agonists of the androgen receptor (AR) signaling pathway using the MDA cell line (AID 743040; note: nearly all actives have a fitted effect of over 20% in size). The method in brief: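 Cell-based luciferase reporter: MDA-kb2, MMTV promoter (AR + GR response elements). 16 h compound exposure at 37C; ONE-Glo, 30 min RT, luminescence.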
For test [19] the target is unchanged. The experiment in a line: qHTS assay to identify small molecule antagonists of the androgen receptor (AR) signaling pathway using the MDA cell line (AID 743042; note: nearly all actives have a fitted effect of over 55% in size). The method in brief:
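MDA-kb2 cells (human breast carcinoma, stably carrying an MMTV-luciferase reporter responsive to AR and GR) were plated at 3,000 cells/well and preincubated 5 hr at 37C, then given compound plus R1881 agonist for 16 h. ONE-Glo luminescence was read.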

Test [20] has the same target. The test is described as follows: qHTS assay to identify small molecule antagonists of the androgen receptor (AR) signaling pathway (AID 743035; active = well fitted inhibition curve with a large enough effect in the signal ratio in the repeat runs, not every such curve was filed as active; the % refers to the signal ratio). The method in brief:
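Reporter HEK293 cells were exposed to compounds and R1881 overnight (16 h, 37C); beta-lactamase activity was then quantified by FRET fluorescence.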

Records with an inconclusive call do not appear. A structure can be active in one record and inactive in another. Active and inactive are the calls of the source. Unless noted, calls come from the whole dose curve; as a rule, active = well fitted curve in the direction sought with a large enough effect in the repeat runs; inconclusive = weak or mixed curves; inactive = no such curve, though single readings can be large; an effect the other way counts as inactive or inconclusive.

For `CC[C@H]1OC(=O)C[C@@H](O)[C@H](C)[C@@H](O[C@@H]2O[C@H](C)[C@@H](O[C@H]3C[C@@](C)(O)[C@@H](O)[C@H](C)O3)[C@H](N(C)C)[C@H]2O)[C@@H](CC=O)C[C@@H](C)C(=O)/C=C/C(C)=C/[C@@H]1CO[C@@H]1O[C@H](C)[C@@H](O)[C@@H](OC)[C@H]1OC`, the Potency entry in test [1], in test [2], in [3], in [4], in [5] and in [6] was “inactive” each time. Further, the Potency result in test [7], in test [8], in test [9], in test [10], in test [11] and in test [12] was “inactive” throughout. Besides, the Potency entry in [14] and in [15] was “inactive” in each case. The Potency in test [13] was 16.8 µM (active) and inactive.
Take `CCC(=O)OC(OP(=O)(CCCCc1ccccc1)CC(=O)N1C[C@H](C2CCCCC2)C[C@H]1C(=O)O)C(C)C` (stereo not given in full): the Potency entry in test [1], in test [2], in [16], in [4], in test [5] and in test [6] was “inactive” each time. The Potency entry in test [7], in test [8], in test [9], in test [10], in [11] and in test [12] was “inactive” in each case. Besides, the Potency entry in [13], in test [14] and in [15] was “inactive” each time.
In the case of `COC(=O)C(CN)c1c[nH]c2ccc(OC)cc12` (stereo not given), the Potency result in test [1], in test [2], in test [16], in test [4], in [5] and in test [6] was “inactive” throughout. Moreover, the Potency entry in [7], in [8], in [9], in [10], in [11] and in test [12] was “inactive” in each case. Also, the Potency result in [13], in test [14] and in [15] was “inactive” each time.
As to `CCN(CC)CCn1c(=O)c(Cc2ccc(OC)cc2)nc2ccccc21`, the Potency entry in [1], in [4], in [17], in [18], in test [5] and in [19] was “inactive” in each case. Moreover, the Potency entry in test [8], in [9], in [10], in test [11], in test [12] and in test [13] was “inactive” in each case. In addition, the Potency result in test [14] and in [15] was “inactive” in each case. Further, the Potency in [2] is 26.6 µM (active); in [3], 29.8 µM (active); in [6] it was 26.6 µM (active).
Consider `CO/N=C(\C(=O)N[C@@H]1C(=O)N2C(C(=O)O)=C(CSc3cnns3)CS[C@H]12)c1csc(N)n1`, for which the Potency entry in test [1], in test [2], in test [16], in test [4], in test [17] and in test [18] was “inactive” each time. Besides, the Potency entry in test [5], in test [19], in test [9], in [10], in test [11] and in test [12] was “inactive” throughout. Besides, the Potency entry in test [13], in test [14] and in test [15] was “inactive” throughout.
As for `CC[C@H]1OC(=O)[C@H](C)C(=O)[C@H](C)[C@@H](O[C@@H]2O[C@H](C)C[C@H](N(C)C)[C@H]2O)[C@](C)(OC)C[C@@H](C)C(=O)[C@H](C)[C@H]2N(CCCCn3cnc(-c4cccnc4)c3)C(=O)O[C@]12C`, the Potency entry in test [1], in test [6], in test [7], in test [8], in [9] and in test [10] was “inactive” in each case. The Potency entry in test [11], in test [12], in test [13], in test [14] and in test [15] was “inactive” throughout. Also, the Potency in test [2] was 4.22 µM (active); in test [3], 5.96 µM (active) and inactive; in [16] it was 6.68 µM (active).
For `O=C[C@H](O)[C@@H](O)[C@@H](O)[C@H](O)CO`, the Potency entry in [1], in [2], in [3], in test [16], in [5] and in test [6] was “inactive” each time. The Potency result in test [7], in [8], in test [9], in [10], in [11] and in [12] was “inactive” each time. Moreover, the Potency result in [13], in test [14] and in test [15] was “inactive” throughout.
Regarding `O=C(O)c1ccc(NC2OC[C@@H](O)[C@H](O)[C@H]2O)cc1` (stereo not given in full), the Potency result in [1], in test [2], in test [16], in [4], in [5] and in [6] was “inactive” in each case. For the same compound, the Potency entry in test [7], in [8], in [9], in test [10], in [11] and in test [12] was “inactive” throughout. Besides, the Potency result in test [13], in [14] and in test [15] was “inactive” in each case.
Regarding `C[C@@H]1O[C@@H]1P(=O)(O)O`, the Potency result in test [1], in [2], in test [16], in test [4], in test [20] and in [17] was “inactive” in each case. Also, the Potency result in test [18], in test [5], in [19], in test [7], in test [8] and in test [10] was “inactive” throughout. Further, the Potency result in test [14] and in test [15] was “inactive” each time.
